Measurements: publication PMC5540273 (PLoS ONE, 2017)

Legend:
Conditions in all cases: concentration: 1 μM, replicates: in singlicate; n = 1
CAMK1B = system: CAMK1B
CAMK1D = system: CAMK1D
CAMK1G = system: CAMK1G
CAMK1 = system: CAMK1
CAMK2A = system: CAMK2A
CAMK2B = system: CAMK2B
CAMK2D = system: CAMK2D
CAMK2G = system: CAMK2G
CAMK4 = system: CAMK4
CAMKK1 = system: CAMKK1
CAMKK2 = system: CAMKK2
CASK = system: CASK
CDC2L1 = system: T1, CDC2L1
T1 construct: gene CDK11B

CDC2L2 = system: CDC2L2
CDC2L5 = system: T2, CDC2L5
T2 construct: gene CDK13

CDK11 = system: T3, CDK11
T3 construct: gene CDK19

CDK2 = system: CDK2
CDK3 = system: CDK3
CDK4-cyclinD1 = system: CDK4-cyclinD1
CDK4-cyclinD3 = system: CDK4-cyclinD3
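Further: KINOMEscan kinase panel screen.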

| SMILES | %Inh (CAMK1B) [%] | %Inh (CAMK1D) [%] | %Inh (CAMK1G) [%] | %Inh (CAMK1) [%] | %Inh (CAMK2A) [%] | %Inh (CAMK2B) [%] | %Inh (CAMK2D) [%] | %Inh (CAMK2G) [%] | %Inh (CAMK4) [%] | %Inh (CAMKK1) [%] | %Inh (CAMKK2) [%] | %Inh (CASK) [%] | %Inh (CDC2L1) [%] | %Inh (CDC2L2) [%] | %Inh (CDC2L5) [%] | %Inh (CDK11) [%] | %Inh (CDK2) [%] | %Inh (CDK3) [%] | %Inh (CDK4-cyclinD1) [%] | %Inh (CDK4-cyclinD3) [%] |
| --- | --- | --- | --- | --- | --- | --- | --- | --- | --- | --- | --- | --- | --- | --- | --- | --- | --- | --- | --- | --- |
| COc1ccc(Nc2nccc(-c3cccc(NC(=O)c4cc5cc(F)ccc5[nH]4)c3)n2)cc1 [GSK1229782] | 0 | 20 | 13 | 36 | 0 | 0 | 23 | 34 | 0 | 20 | 29 | 14 | 4 | 24 | 0 | 24 | 17 | 20 | 17 | 0 |
| Cc1cc(N2Cc3ccccc3C2)nc(Nc2ccc(S(=O)(=O)N3CCOCC3)cc2)n1.Cl [GSK1669917] | 4 | 9 | 0 | 5 | 0 | 0 | 2 | 20 | 0 | 0 | 0 | 7 | 0 | 23 | 0 | 0 | 0 | 0 | 0 | 0 |
| C[C@@H]1CCCCN1c1cc(-c2ccc3c(N)n[nH]c3c2)nc(N)n1 [GSK2258759] | 0 | 15 | 0 | 9 | 0 | 0 | 1 | 28 | 0 | 8 | 26 | 11 | 0 | 18 | 0 | 4 | 0 | 15 | 0 | 7 |
| Cc1cccc(-c2cc(Nc3ccncc3)c3ccccc3n2)n1 [GSK223675] | 25 | 26 | 6 | 17 | 0 | 0 | 20 | 26 | 0 | 12 | 20 | 0 | 0 | 19 | 0 | 7 | 0 | 0 | 0 | 9 |
| O=C(Nc1n[nH]c2cc(-c3cccc(F)c3F)ccc12)C1CC1 [SB-733894] | 0 | 12 | 100 | 26 | 19 | 13 | 1 | 7 | 0 | 8 | 13 | 30 | 2 | 0 | 8 | 5 | 22 | 0 | 0 | 30 |
| COc1cc2ncn(-c3cc(OCC4CCCO4)c(C(N)=O)s3)c2cc1OC (stereo not drawn) [GSK204607] | 0 | 13 | 0 | 6 | 0 | 0 | 0 | 0 | 0 | 0 | 8 | 0 | 0 | 8 | 0 | 0 | 0 | 0 | 0 | 0 |
| O=C(Nc1n[nH]c2nc(-c3nccs3)c(Br)cc12)C1CC1 [SB-742251] | 19 | 0 | 0 | 0 | 0 | 0 | 0 | 0 | 0 | 0 | 0 | 42 | 0 | 0 | 13 | 0 | 81 | 50 | 65 | 25 |
| COc1ccccc1CNC(=O)c1cc(C(=O)c2ccccc2C)c[nH]1 [GSK364507] | 7 | 0 | 0 | 9 | 0 | 0 | 0 | 12 | 0 | 7 | 5 | 12 | 0 | 19 | 0 | 15 | 0 | 10 | 0 | 7 |
| Cc1cccc(-c2nc(Nc3ccc4[nH]ncc4c3)c3ccccc3n2)n1 [GW857175] | 0 | 0 | 0 | 0 | 15 | 3 | 0 | 0 | 0 | 0 | 0 | 45 | 12 | 9 | 20 | 0 | 0 | 0 | 23 | 0 |
